Hit rate of the full screen: of about 140,000 compounds, about 4,300 (3.1%) were called active. Inconclusive results (about 21%) are left out.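 How the source made its calls: active means readout at or below -70, meaning at least 70% loss of cells showing the perinucleolar compartment, a nuclear body marking cancer cells; inconclusive means readout between -30 and a set limit; inactive means the rest.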 For the sample, actives were picked, then their nearest neighbours and some compounds at random.
assay: High Content Assay for Compounds that inhibit the Assembly of the Perinucleolar Compartment; conditions: PC3M PTB-GFP, PNC prevalence imaging, 16 h; at 10 µM; stronger effect = lower value
Excerpt: High Content Assay for Compounds that inhibit the Assembly of the Perinucleolar Compartment NIH Chemical Genomics Center [NCGC] NIH Molecular Libraries Probe Centers Network [MLPCN] MLPCN Grant: MH082371-01A2 Assay Submitter (PI): Sui Huang, Northwestern University, Feinberg School of Medicine, Cell and Molecular Biology, Chicago, Illinois. The perinucleolar compartment (PNC) is a non-membrane-bound nuclear subdomain that is associated with but structurally distinct from the nucleolus. The PNC is a heritable trait, in which the number of PNCs per cell in daughter cells often mimics that of their mother cells. The PNC is heterogeneous in shape, is stable through interphase, disassembles during mitosis, and reassembles in early G1. The PNC is concentrated with newly synthesized RNA polymerase III (pol III) RNAs (MRP RNA, RNAse P H1 RNA, hY RNAs[hY1, 2, 5], Alu RNA, and SRP [7SL] RNA) and RNA binding proteins (nucleolin, PTB, CUG-BP, KSRP, Raver1, Raver2, and Rod). […] Extensive in vitro studies have shown that the PNC is unique to tumor cells and preferentially forms in tumor cells derived from solid tissues. Examination of cancer cell lines from various origins and malignant capacities has shown that PNC prevalence correlates with the malignancy of tumors and has the potential to be developed as a pan-cancer prognostic marker. […] Although the PNC is associated with a DNA locus and a handful of components have been identified, much remains to be investigated regarding the structure and function of the PNC and its mechanistic link to cancer. We have previously shown that PNC prevalence reduction is a valid strategy to identify compounds that can be used to study the structure and function of the PNC. It is necessary, however, to create a screening platform that is able to test a large number of compounds in an automated fashion. Here we report the development and robustness of an automated whole-cell phenotypic image-based screening assay that is capable of identifying such compounds.
PNC High Content Imaging Assay Procedure: 1. Cells at a density of 75-90% confluency in T175 flasks were harvested using 7 ml TrypLE Express cell dissociation reagent. After dissociation (5 minutes room temperature incubation) 10 ml of complete media was added to the TrypLE/cell suspension. The liquid was transferred to a 50 ml Conical tube and cells were pelleted at 1000 RPM for 5 min. Supernatant was removed and cells were resuspended to a final density of 150-200 cells/ul in complete media. 2. Cells were plated in 5 ul volume (750-1000 cells/well) into 1536 well Black uclear Aurora Low Base plates and allowed to recover and adhere at 37 C in a humidified 5% CO2 incubator for 4 hours. 3. After 4 hour incubation, compound libraries (23 nl of […] in columns 5-48) were transferred to the plates in duplicate using a 1536 well pintool. Camptothecin positive control (59 uM final) was added to column 2 and 1:3 dilutions of camptothecin was added to column 3. DMSO negative controls were present in columns 1 and 4. 4. After a 16 hour incubation in the 37 C incubator, cells were fixed by the addition of 4 ul of 6% EM grade paraformaldehyde (containing 0.1% triton X 100) directly to the cells. The plates were incubated at room temperature for 20 minutes. The liquid was removed using a 32 channel Kalypsys aspirator and the fixed cells were washed twice with 5 ul PBS followed by a final addition of 5 ul PBS containing 1 ug/ml Hoechst 33342. 5. Fixed plates were sealed and sotred at 4C until imaged. 6. Plates were imaged on an InCell 1000 automated microscope using a 20 x objective, a standard FITC filter set, no camera binning, and an exposure time of ~100-150 msec/well. 7. Data analysis. PNC prevalence was determined using the Multitarget analysis module from InCell Workstation software (V3.5 ) and analysis was run on a quad core workstation using the Incell Developer Toolbox (V1.7). […]

SMILES | activity change (PNC), negative = inhibition
COC(=O)c1c(C)[nH]c(C(=O)/C=C/c2ccc(Cl)cc2)c1C | 0.424% (inactive)
CCCCC(=O)Nc1ccc(C(=O)NCCCn2ccnc2)cc1 | 40.1% (inactive)
COCCCNC(=S)NC(=O)c1ccccc1 | -29.6% (inactive)
COc1ccc(NC(=O)Cn2c(=O)n(Cc3ccco3)c(=O)c3ccccc32)cc1 | -2.68% (inactive)
Cc1cccc(CC(=O)Nc2c3c(nn2-c2cccc(Cl)c2)CS(=O)C3)c1 (stereo not drawn) | -2.34% (inactive)
CC(NC(=O)c1cc(-c2ccccc2)on1)c1ccccc1 (stereo not drawn) | -97.3% (active)
CC1(C)CC(=O)NC=C(c2ccccc2)C1 | 20.5% (inactive)
CC(=O)Nc1ccc(C(=O)OCC(=O)Nc2ccc([N+](=O)[O-])cc2C(F)(F)F)cc1 | -8.91% (inactive)
CCOC(=O)c1c(C)[nH]c2c1-c1ccccc1C(=O)C2=O | -124% (active)
CCO/N=C(/C)c1c(O)cc(-c2ccccc2)n(-c2ccccc2)c1=O | 36.7% (inactive)
C[N+]1(CC(O)COc2ccccc2)CCN(C(=O)c2ccc([N+](=O)[O-])cc2)CC1 (stereo not drawn) | 13% (inactive)
Cn1nccc1CNC(=O)c1ccnn1C | 23.5% (inactive)
Cc1cccc2cc(CN(C(=O)c3cccs3)c3ccccc3)c(=O)[nH]c12 | 29.9% (inactive)
Cc1cc(C)cc(NC(=S)NCCCN2CCOCC2)c1 | 26.5% (inactive)
O=C(CN1CCN(S(=O)(=O)c2ccc(F)cc2)CC1)Nc1ccccc1F | -12% (inactive)
CC1CCN(c2ccc(S(=O)(=O)Nc3cc(C(=O)O)cc(C(=O)O)c3)cc2[N+](=O)[O-])CC1 | -0.23% (inactive)
COc1ccc(-c2c(C(C)=O)c(C)nc3sc4c(=O)n(-c5ccc(C)cc5)nnc4c23)cc1 | -106% (active)
O=C(COC(=O)c1cc(-c2cccs2)nn1-c1ccccc1)Nc1cc([N+](=O)[O-])ccc1Cl | 21.6% (inactive)
NNC(=O)c1ccc(Cl)cc1Cl | 5.71% (inactive)
CCOc1ccc(NC(=S)N2CCC(N(C)CC3CCCO3)CC2)cc1 (stereo not drawn) | 0.566% (inactive)
CCCC(=O)Nc1ccc(C(=O)N/N=C/c2ccc[nH]2)cc1 | -29.4% (inactive)
COC(=O)Cc1ccc(N(Cc2ccccc2F)S(=O)(=O)c2ccc(Br)cc2)cc1 | -15.9% (inactive)
CN(CC(=O)NCCc1ccccc1)S(=O)(=O)c1cnc[nH]1 | -5.8% (inactive)
CCOc1ccccc1Nc1nnc(SCc2ccc(C(=O)OC)o2)s1 | 30.2% (inactive)

SMILES | activity change (PNC), negative = inhibition
O=C(/C=C/c1cccs1)NCc1cccnc1 | -0.603% (inactive)
CC(C)c1nccn1S(=O)(=O)c1cc([N+](=O)[O-])ccc1Cl | 2.64% (inactive)
COc1ccccc1Nc1ncc(C(C)=O)c(C)n1 | 9.62% (inactive)
Cc1cc(C)cc(OCC(=O)NNC(=O)CCN2C(=O)c3ccccc3C2=O)c1 | 31.4% (inactive)
CCOC(=O)NN1C(=O)c2ccccc2NC1c1cccc(O)c1 (stereo not drawn) | -6.12% (inactive)
N=c1c2c(-c3ccccc3)c(-c3ccccc3)oc2ncn1Cc1ccco1 | 34.2% (inactive)
CC1CN(C(=O)c2ccccc2NS(=O)(=O)c2cccc([N+](=O)[O-])c2)CC(C)O1 (stereo not drawn) | 25.2% (inactive)
CC1Cc2ccccc2N1C(=O)Cn1cnc2ccccc2c1=O (stereo not drawn) | -80.4% (active)
Cc1ccc(N(C(=O)c2ccc(CN3CCOCC3)o2)C(C(=O)NCCC(C)C)c2cccs2)c(C)c1 (stereo not drawn) | 4.19% (inactive)
CCCCc1cc2c(s1)CCCC/C2=N/O | 0.0645% (inactive)
CCCCc1nc(NCc2ccccc2)c(C#N)c2c1CCCC2 | 225% (inactive)
CN(c1ccc(C(=O)NCCC2=CCCCC2)cc1)S(C)(=O)=O | 32.9% (inactive)
CC(C)(C)c1cc(CN2CCN(CCC#N)CC2)cc(C(C)(C)C)c1O | -122% (active)
Cc1nn(Cc2ccccc2Cl)c(C)c1NC(=O)Cn1nc([N+](=O)[O-])c(Cl)c1C | 29.3% (inactive)
COc1ccc(C(=O)O/N=C(\N)Cc2ccc(Cl)cc2Cl)cc1OC | -26.7% (inactive)
CCCOc1ccc(NC(=O)CC2C(=O)N(C)C(=S)N2Cc2ccc3c(c2)OCO3)cc1 (stereo not drawn) | -134% (active)
O=C(NCc1ccccc1Cl)C1CCC(CNc2c(N3CCCCC3)c(=O)c2=O)CC1 (stereo not drawn) | 42.7% (inactive)
CCN(CC)c1ccc(C2C3CCCCC3(O)CCN2CC(=O)Nc2ccccc2)cc1 (stereo not drawn) | -22.9% (inactive)
O=c1c2ccccc2c(-c2ccc(F)cc2)nn1-c1ccc(C(F)(F)F)cc1 | -1% (inactive)
C=C(C)C1CC=C(C)/C(=N\NC(=O)CNc2ccccc2OC)C1 (stereo not drawn) | -81.8% (active)
Cc1ccc(-c2nc(CS(=O)CC(=O)NC3CCCC3)c(C)o2)cc1 (stereo not drawn) | -106% (active)
COC(=O)C(C)N(C#N)c1nc(C)nc(C)n1 (stereo not drawn) | 10.7% (inactive)
CCc1ccc(-c2cc(C(=O)NN3CCN(C)CC3)c3ccccc3n2)cc1 | -5.44% (inactive)
COc1ccccc1NC(=O)CCCc1c[nH]c2ccccc12 | -4.48% (inactive)

SMILES | activity change (PNC), negative = inhibition
O=C(O)c1ccc(/C=N/NC(=O)c2ccc(Br)cc2)cc1 | -18.4% (inactive)
Cc1ccc(-n2[nH]c(C)c(/C=N/NC(=O)c3cccc([N+](=O)[O-])c3)c2=O)cc1C | 3.84% (inactive)
N=c1c2c(-c3ccccc3)c(-c3ccccc3)n(Cc3ccccc3)c2ncn1CCCO | -90.2% (active)
CCS(=O)(=O)Nc1cccc(-c2cc(-c3ccccc3)c3cc(C)ccc3n2)c1 | 81.5% (inactive)
CCCCCNC(=O)c1cccnc1SCC(=O)Nc1ccccc1OC | -119% (active)
O=[N+]([O-])c1ccccc1SNc1ccccn1 | -0.121% (inactive)
Cc1cccc(NC(=O)/C=C/c2ccc3c(c2)OCO3)n1 | 46% (inactive)
COc1ccc2c(-c3ccccc3)cc(SCC(=O)N(C)C3CCS(=O)(=O)C3)nc2c1 (stereo not drawn) | 46.3% (inactive)
Cc1ccccc1C(OCCN(C)C)C1CCCCC1 (stereo not drawn) | -5.25% (inactive)
COc1ccc(C(=O)Nc2ccc3c(c2)OCO3)cc1OC | 5.14% (inactive)
Cc1nn(-c2ccccc2)c(C)c1/C=C/C(=O)OC(C)C(N)=O (stereo not drawn) | 7.76% (inactive)
O=C(Nc1nc(-c2ccc3c(c2)OCO3)cs1)c1ccncc1 | -83.5% (active)
Cc1c(C(=O)N2CCOCC2)[nH]c2ccc(OCc3ccccc3)cc12 | -12.2% (inactive)
COc1ccc(NC(=O)c2ccc(OC)cc2)cc1 | 29.1% (inactive)
CCN(CC)CCNC(=O)Cn1cnc2sc(C)c(S(=O)(=O)N3CCOCC3)c2c1=O | -100% (active)
CCCOC(=O)c1[nH]c2c(c1C)C(=O)CC(c1cccs1)C2 (stereo not drawn) | -85.9% (active)
CCc1nnc(NC(=O)C2CCCN2S(=O)(=O)c2ccccc2)s1 (stereo not drawn) | 0.753% (inactive)
Cc1cccc(OCCNC(=S)NC(=O)c2cccnc2)c1 | 17.2% (inactive)
O=C(Nc1ccc2c(c1)OCO2)c1ccc(N2C(=O)c3ccccc3C2=O)cc1 | -11% (inactive)
N/C(=N\OS(=O)(=O)c1cccc([N+](=O)[O-])c1)c1ccncc1 | -108% (active)
COc1ccc(OC)c(NC(=O)Cn2c(=O)oc3ccccc32)c1 | 0.891% (inactive)
CCOC(=O)CC(NC(=O)C1c2ccccc2Oc2ccccc21)c1ccc(C)cc1 (stereo not drawn) | -19.2% (inactive)
Cc1ccc(SCCC(=O)OCC(=O)Nc2ncc(Cl)cc2Cl)cc1 | -2.97% (inactive)
COc1ccc(C(C(=O)NC2CCCCC2)N(C(=O)Cc2c[nH]c3ccccc23)c2ccccc2)cc1OC (stereo not drawn) | 32.6% (inactive)

SMILES | activity change (PNC), negative = inhibition
Cc1noc(NS(=O)(=O)c2ccc(N/C=C/C(=O)c3ccccc3)cc2)c1C | 34.4% (inactive)
Cc1nnnn1/C(=C\c1ccccc1)C(=O)OCC(=O)N1CC2(C)CC1CC(C)(C)C2 (stereo not drawn) | 23.1% (inactive)
CCC(C)(C)C1CCC(=NNC(=O)c2ccc(Br)o2)CC1 (stereo not drawn) | -3.73% (inactive)
c1ccc2cc3c(NCCN4CCOCC4)ccnc3cc2c1 | -103% (active)
CC(C)C(=O)NC(NC(=S)NC1CCS(=O)(=O)C1)C(Cl)(Cl)Cl (stereo not drawn) | -100% (active)
COc1ccc(C(=O)Nc2ccc(CN3CCOCC3)cc2)cc1 | -12.7% (inactive)
COc1ccc(S(=O)(=O)Nc2ccc3oc(C)c(C(C)=O)c3c2)cc1 | 56.6% (inactive)
COc1ccc(C(=O)NC2(C(F)(F)F)NC(=O)N(CCCc3ccccc3)C2=O)c(OC)c1OC (stereo not drawn) | -8.14% (inactive)
Cc1ccc(C(=O)C(=S)N2CCOCC2)cc1 | -3.45% (inactive)
COc1ccccc1CNC(=O)CN1CCC(n2cnc3cc(F)ccc32)CC1 | 26.2% (inactive)
COC(=O)c1c(NC(=O)c2cccs2)sc2c1CCCC2 | -6.02% (inactive)
COc1cc(NS(=O)(=O)c2ccc(N/C=C(\C=O)c3nc4cc(Cl)ccc4o3)cc2)nc(OC)n1 | -105% (active)
CCOC(=O)c1nc(Nc2ccc(C(=O)OC)cc2)c2ccccc2n1 | -9.55% (inactive)
CC1CCN(c2ccc(C(=O)Nc3nnc(C4CC4)s3)cc2[N+](=O)[O-])CC1 | -87.1% (active)
Cc1cc(C(=O)Nc2c(C)nn(Cc3ccccc3)c2C)on1 | 36% (inactive)
COc1cc(OC)cc(C(=O)NCC(=O)OCc2csc(-c3ccccc3)n2)c1 | 0.666% (inactive)
Cc1ccc2nsnc2c1NC(=O)c1ccccc1[N+](=O)[O-] | -1.05% (inactive)
O=C(c1ccc(CSc2ccccc2)cc1)N1CCCCCC1 | -13.8% (inactive)
CC(CC(=O)N1CCN(c2ccccc2)CC1)c1ccccc1 (stereo not drawn) | -11.1% (inactive)
Cc1cc(Nc2ccccc2)nc(N)n1 | -28.7% (inactive)
CC(=O)NC1C(Oc2ccc(C)cc2)OC2COC(c3ccco3)OC2C1O (stereo not drawn) | -119% (active)
